Screening results: PubChem BioAssay, National Center for Advancing Translational Sciences (NCATS)
Only some compounds are listed: those with a hit (about 11% of all), similar ones and a draw of the others.
AmpC inh detg – blocks E. coli AmpC beta-lactamase in detergent assay | P00811 | AmpC hydrolysis of nitrocefin, absorbance 480 nm, 0.01% Triton | Potency, µM (top dose mostly 114 µM), inactives show at the highest dose activity change, negative = inhibition, most hits filed as inhibitors | actives 0.041% (n = 370,000) | AID 485294;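 further: 0% = no-compound wells and -100% = no-enzyme wells; nearly all actives have a fitted effect of over 25% in size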
Target sequence (P00811 whole entry, looked up): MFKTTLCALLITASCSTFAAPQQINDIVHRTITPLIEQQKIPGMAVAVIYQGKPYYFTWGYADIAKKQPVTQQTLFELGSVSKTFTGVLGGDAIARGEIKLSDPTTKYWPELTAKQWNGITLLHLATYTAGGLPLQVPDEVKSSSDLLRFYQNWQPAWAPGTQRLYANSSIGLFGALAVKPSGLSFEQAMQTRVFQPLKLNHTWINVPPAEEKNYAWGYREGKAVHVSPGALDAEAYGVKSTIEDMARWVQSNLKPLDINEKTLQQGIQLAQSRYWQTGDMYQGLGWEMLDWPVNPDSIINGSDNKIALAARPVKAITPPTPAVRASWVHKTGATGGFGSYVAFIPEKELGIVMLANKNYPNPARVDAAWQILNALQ
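20 mM phosphate pH 7.0 + 0.01% (detergent screen) or 0.0001% Triton X-100; 5.3 nM AmpC reagent; cpd preinc 15 min RT; nitrocefin (800 uM stock) to start; A480 q20 s × 4 min; Activity was normalised to no-enzyme and no-compound control wells.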
HCV inh – inhibitors of hepatitis C virus infection; AID 651820; actives 3.4% (n = 340,000); Potency, µM (highest dose often 41.8 µM), without a hit: at the top dose activity change, negative = inhibition, usual class: inhibitors; Huh7.5.1 HCVcc-Cre infection, luciferase reporter, 44 h
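Reporter virus HCVcc-Cre (~0.5 moi) infects cells exposed to compound; seeding density 1,000 cells/well with 4 h settling beforehand. Luminescence, 15 sec read, taken 44 h post-infection following a 15 min RT substrate incubation.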
Pf growth 96h – inhibits malaria parasite growth, 96 h; P. falciparum luciferase reporter growth, 96 h; Potency, µM (titrated, usually from 28.7 µM), for the others: at the highest dose activity change, negative = inhibition, actives largely listed as inhibitors; actives 6.9% (n = 320,000); AID 504834
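Two-generation exposure (96 h) targets delayed-death phenotype. Reporter parasites carrying integrated firefly luciferase, in red cells at 2% hematocrit and 0.05% parasitemia final, kept at 37 C, 5% CO2; luminescence loss indicates inhibition.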
AMA1-RON2 inh – AMA1-RON2 (P. falciparum) interaction inhibition. AlphaScreen AMA1-biotinylated RON2 peptide binding. Potency, µM (titrated, usually from 58.2 µM), inactives show at the highest dose activity change, negative = inhibition, actives largely listed as inhibitors. actives 0.2% (n = 360,000). AID 720542;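 further: 0% = vehicle wells and -100% = peptide control; nearly all actives have a fitted effect of over 45% in size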
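AMA1 (3D7) with his tag at 25 nM final met compounds first, then biotinylated RON2 peptide at 25 nM; detection used donor plus acceptor beads, 10 µg/mL apiece, read by AlphaScreen after 30 min at room temperature.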
Pf growth 48h – inhibits P. falciparum growth in the first generation, 48 h; P. falciparum luciferase growth in erythrocytes, 48 h; Potency, µM (highest dose often 28.7 µM), without a hit: top-dose activity change, negative = inhibition, hits mostly inhibitors; actives 5.9% (n = 310,000); AID 504832
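Luciferase-expressing P. falciparum in infected erythrocytes (2% hematocrit, 0.1% parasitemia final) in RPMI 1640/0.5% Albumax were exposed to compound for 48 hours at 37 C, 5% CO2; growth read as luminescence.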
AmpC no deterg – inhibitors of E. coli AmpC beta-lactamase without detergent. P00811. AmpC nitrocefin hydrolysis, absorbance 480 nm, 0.0001% Triton. Potency, µM (highest dose often 57.1 µM), for the others: at the top dose activity change, negative = inhibition, usual class: inhibitors. actives 0.52% (n = 330,000);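 further: plate controls were no compound for no effect and no enzyme for full effect; nearly all actives have a fitted effect of over 20% in size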
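AmpC (5.3 nM in the dispensed reagent) in 20 mM phosphate pH 7.0 with 0.01% (detergent screen) or 0.0001% Triton X-100 was preincubated with compounds for 15 min at room temperature. Nitrocefin was then added from an 800 uM solution, and hydrolysis was followed at 480 nm.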
An asterisk follows results filed as active; ? = inconclusive; . = not tested or not shown. The call rests on the fitted dose curve; in most records, active means well fitted curve in the direction sought with a large enough effect; inconclusive means small, poorly fitted or top-dose-only effect, or another doubt; inactive means no such curve, though single readings can be large; an effect the other way counts as inactive or inconclusive. Unless noted, on the % scale 0 is the no-effect control and ±100 the full control effect; potency means the concentration at half of the fitted maximal effect.

SMILES | AmpC inh detg | HCV inh | Pf growth 96h | AMA1-RON2 inh | Pf growth 48h | AmpC no deterg
O=C(CSc1nnc(Cn2nnc(-c3ccccc3)n2)n1-c1ccccc1)Nc1ccc(F)cc1 | -3% | -23% | . | -1% | 9.3µM* | 1%
Cc1cccc(NC(=O)Cn2c(=O)n(Cc3ccccc3)c(=O)c3oc4ccccc4c32)c1C | -12% | . | . | . | . | .
Cc1cc2c(cc1C)CSC(c1ccc3ccccc3c1O)SC2 | -15% | -14% | ? | -12% | 9.3µM* | -42%
CCCCNc1nc2sc3c(c2c(=O)n1-c1cccc(Cl)c1)CCN(C)C3 | ? | 4µM* | 0.37µM* | -20% | 1.9µM* | 53%
CSc1ncc2c(n1)-c1ccccc1N(Cc1ccc(Cl)cc1)S2(=O)=O | 2% | . | . | . | . | .
CC1CCCN(C(=O)c2ccc3c(=O)n(Cc4ccc5c(c4)OCO5)c(=S)[nH]c3c2)C1 (centres undefined) | ? | ? | 7.4µM* | 45% | -29% | -10%
CCOc1ccccc1C(=O)Nc1cccc(-c2nc3ccccc3s2)c1 | 21% | . | . | . | . | .
Cc1cc(O)c(C(c2ccccc2)N2CCN(c3ccc(F)cc3)CC2)c(=O)n1Cc1ccco1 (centres undefined) | 8% | . | . | . | . | .
CN(Cc1ccccc1)S(=O)(=O)c1ccc2[nH]c(=O)oc2c1 | -12% | 5% | 5% | -4% | 27% | -37%
Cc1cc(/C=C2\SC(=O)NC2=O)c(C)n1-c1ccc(N(C)C)cc1 | -8% | 37% | 4% | ? | 11% | -24%
O=C(NC1CC1)C1C2C3C4CC5C3C5C4C12 (centres undefined) | -6% | 17% | 7% | 4% | 5.9µM* | -12%
Cc1ccc(NC(=S)NC(=O)C2CCC2)cc1C | ? | -12% | -8% | 19% | -2% | -27%
CCN1C(=O)[C@@H]2[C@@H](c3ccc(SC4CCCCC4)c(OC)c3)N3CCC[C@@]3(C(=O)OC)[C@@H]2C1=O | -4% | -3% | ? | ? | 8.3µM* | 195%
C=CCn1c(=N)c(C(=O)NCCCOC)cc2c(=O)n3cc(C)ccc3nc21 | ? | -19% | 7.4µM* | 14% | 13% | -10%
COc1ccccc1CCN1CCCC(CN(C)CC(C)(C)CO)C1 (centres undefined) | -13% | 13% | 12µM* | -16% | 2% | -4%
Cc1ccc(-c2csc(/C(C#N)=C/c3ccccc3Cl)n2)cc1 | 16% | . | . | . | . | .
Cc1nn(-c2ccc(C(=O)O)cc2)c(C)c1Cl | 5% | 0% | 34% | -14% | 53% | -21%
COc1cc(CN(C)CC2CCCN(CCc3ccccc3F)C2)cc(Cl)c1OC (centres undefined) | 3% | ? | 9.3µM* | -8% | 13µM* | 92%
CC(C)C(c1nnnn1Cc1ccccc1)N(Cc1ccco1)Cc1cccs1 (centres undefined) | -15% | ? | 20% | -13% | ? | -26%
Cc1ccc(-n2ncc(C(=O)N3CCC(c4ccccc4)C3)c2C2CCN(C(=O)OC(C)(C)C)CC2)cc1 (centres undefined) | 22% | . | . | . | . | .
COC(=O)N/N=C/c1ccc([N+](=O)[O-])o1 | -12% | -6% | 12µM* | 61% | 13µM* | -8%
CCN(CC)c1ccc(N=Cc2ccc(N(CC)CC)cc2O)cc1 | ? | -13% | . | -26% | 1.2µM* | -14%
Cc1ccccc1CN1CCCN(CC(=O)Nc2c(C)cccc2C)S1(=O)=O | -4% | . | . | . | . | .
CCCN1C(=O)/C(=C\C=C2\N(CC)c3ccccc3C2(C)C)SC1=S | 3% | ? | -4% | ? | 5.2µM* | -22%
